# Laboratory results taken from PubChem BioAssay AID624297 (National Center for Advancing Translational Sciences (NCATS), 2012).
# Values joined by “and” are separate entries in the source; they are usually repeats but may differ in a detail not shown here. Identical values can stand only once. The whole screen tested about 340,000 compounds, of which about 6,200 (1.8%) were called active. Inconclusive results (about 10%) are left out. This excerpt belongs to a sample that is enriched for actives. Values without a mark were called inactive. The call rests on the fitted dose curve; in most records, active means well fitted activation curve with a large enough effect; inconclusive means small, poorly fitted or top-dose-only effect; inactive means no such curve, though single readings can be large or run the other way.
# Assay: A quantitative high throughput screen for small molecules that induce DNA re-replication in SW480 colon adenocarcinoma cells. Further: nearly all actives have a fitted effect of over 55% in size. On re-replication activation: % of control where 0% means no effect.
# Conditions: Hoechst DNA content imaging, 48 h; series mostly up to 46.1 µM; re-replication activation: at the top concentration
# In short: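 Quantitative HTS format with DMSO vehicle controls; 48 hr drug incubation at 37 C, then 40 min Hoechst staining and scanning imager measurement at 405 nm excitation.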
# Potency means the concentration at half of the fitted maximal effect.
SMILES,re-replication activation,Potency
Cc1ccc(S(=O)(=O)N2CCCCC2)cc1C(=O)N1CCN(CCO)CC1,4.03%,
O=C(NCCC1CCCCN1S(=O)(=O)c1ccccc1)C(=O)NCC1CCCO1 (configuration not stated),-3.44%,
Cc1cn(C2CC(O)C(CO)O2)c(=O)n(CCCc2ccccc2)c1=O (configuration not stated),-5.17%,
CCCN=C1N(C)C[C@@H]2[C@@H]3C(=O)N(Cc4ccccc4)C(=O)[C@@H]3[C@](C)(C(=O)OC)N12,0.326%,
O=C(NCc1ccc2c(c1)OCO2)c1cc([N+](=O)[O-])ccc1N1CCOCC1,,7.31 µM (active)
COC(=O)Cc1c(-c2[nH]c3ccccc3c2CC(=O)OC)[nH]c2ccccc12,2.42%,
COc1cccc(NC(=O)CN(C)C(=O)/C=C/c2cn(-c3ccccc3)nc2-c2cccs2)c1,12.5%,
COc1ccc(NS(=O)(=O)c2ccc(N3CCOCC3)c(NC(=O)/C=C/C(=O)O)c2)cc1,1.18%,
COc1ccc(C(=O)NCC(=O)N/N=C/c2cccnc2)cc1,-17.5%,
C#CCOCCOCCOCCNc1nc(N2CCN(C(=O)C([C@@H](C)O)n3cc([C@@H](N)CCCCN)nn3)CC2)nc(N2CCN(C(=O)[C@H](CCCCN)n3cc(CN)nn3)CC2)n1 (some centres not stated),-4.36%,
COc1ccc(CCNC(=O)COc2cc(C)cc3oc(=O)c(C)c(C)c23)cc1OC,-6.91%,
Cc1ccc(S(=O)(=O)Cc2cc(-c3ccc(Cl)cc3)no2)cc1,22.8%,
Cn1c(=O)[nH]c2c(c(C(=O)O)nn2C)c1=O,-4.09%,
Cc1ccc(S(=O)(=O)Nc2ccc(F)c(S(=O)(=O)N3CCOCC3)c2)cc1,2.24%,
COc1cc(OC)c(/C=N/NC(=O)c2ccc([N+](=O)[O-])cc2)cc1Br,-8.94%,
CCn1cc(CN2CCC(C(=O)Nc3cccc(-c4cccc(Cl)c4)c3)CC2)cn1,,18.4 µM (active)
Cc1coc2c(O)cc3c(c12)OC1(N2CCCCC2)C(=O)NCCCC31 (configuration not stated),,20.6 µM (active) and 7.08 µM (active)
COc1ccc(/C=N/NC(=O)C2CC2)c(OC)c1OC,29.6%,
C#CCNC(=O)C1=C[C@@H](c2ccccc2)[C@H](CCCO)[C@@H](OCC)O1,,23.1 µM (active)
CCc1cc2c(=O)n(-c3ccccc3)c(SCC(=O)O)nc2s1,,18.4 µM (active)
C=CCCC(=O)N1C[C@H]2CON(C)[C@H]2C[C@H]1c1cccc(Nc2ccccc2)c1,-6.4% [at 9.22 µM],
CC1(C)Cc2c(C#N)c(SCc3nc4ccccc4[nH]3)nc(N3CCOCC3)c2CO1,,12.6 µM (active)
O=C(NCCC1CCCCN1S(=O)(=O)c1ccc(F)cc1)C(=O)NC1CC1 (configuration not stated),-0.117%,
CCOc1ccc(C(=O)Nc2cc(OC)ccc2OC)cc1,-6%,

SMILES,re-replication activation,Potency
O=C1c2ccccc2C(=O)N1CCCCCCN1C(=O)c2ccccc2C1=O,-3.92%,
O=C(N/N=C/c1ccccc1O)C1CCCC1,,4.61 µM (active)
Oc1ccc(Cl)c2c1CCC2,0.638%,
COc1ccccc1-c1sc2ccccc2c1C#CC1(O)CCCCC1,4.55%,
CC(C)(C)OC(=O)CNC(=O)c1[nH]cnc1C(=O)N[C@@H](CCCCN)C(=O)OC(C)(C)C,-0.556%,
CC(=O)c1c(OCC(=O)N(C)C2CCCCC2)ccc2c(C)cc(=O)oc12,-0.36%,
COc1ccc(C)cc1S(=O)(=O)N(CC(=O)Nc1cccc([N+](=O)[O-])c1)c1ccc(C)cc1,-5.43%,
O=C(Nc1cccc(Br)c1)C1CC(=O)N(C2CCCC2)C1 (configuration not stated),3.19%,
O=C(N[C@H]1C/C=C\C(c2ccc(F)cc2)N(Cc2ccccc2)C(=O)C1)OCC1c2ccccc2-c2ccccc21 (some centres not stated),5.83%,
CCCNC(=O)CSc1nc(Cc2ccccc2)nc2ccccc12,,9.2 µM (active)
CCCCN1CC(COc2ccccc2)Oc2cccc(F)c2S1(=O)=O (configuration not stated),-0.739%,
O=C(Cc1ccc(Cl)cc1)c1ccccc1,-2.09%,
CC(C)(C)n1cnnc1Sc1ccc([N+](=O)[O-])cn1,,18.4 µM (active)
Cc1cc(=O)oc2cc(OCCC[n+]3ccccc3)ccc12,-9.83%,
Cc1ccccc1N1CCN(CCCOc2ccc3c(C)cc(=O)oc3c2)CC1,2.23%,
CCOC(=O)[C@H]1[C@H]2COc3cc(OC)ccc3[C@@H]2N2C(=O)CN(Cc3ccc(Cl)cc3)C(=O)[C@@]12C,-16.4%,
COC(=O)Cc1c(O)ccn(Cc2cccc(C(F)(F)F)c2)c1=O,0.872%,
COc1ccc(CS(=O)/C(Cl)=C(/Cl)C(=O)Nc2ccc(OC)nc2)cc1 (configuration not stated),,0.259 µM (active)
CCCN1C2CCCC1CC(NC(=O)NC13CC4CC(CC(C4)C1)C3)C2 (configuration not stated),-6.15%,
CCCCSc1nc2ccccc2[nH]1,-19.9%,
COC(=O)c1ccc(CSc2nc3ccccc3c(=O)n2-c2cccc(OC)c2)o1,-0.0715%,
CCc1ccc(NC(=O)CSc2nc3ccccc3c(=O)n2CCN2CCOCC2)cc1,4.56%,
Nc1ccc2c(c1)C(O)c1ccc(Cl)cc1-2 (configuration not stated),21.7%,
